The list is not random: actives were taken first. Their share in the collection is about 2.8%.
Shn3 inh set2: Schnurri-3 reporter inhibition in Clone20 osteoblasts | Clone20 osteoblast Shn3 3'UTR firefly luciferase, 24 h | inhibition, % at 12.5 µM | 360,000 compounds, 0.52% hits | AID 588674;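 active = mean inhibition of at least 75% with every replicate also reaching 75%; inconclusive = mean inhibition at least 75% but some replicate below; inactive = mean inhibition below 75%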;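 also: 0% = median of neutral control wells and 100% = pilot-screen positive control compound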
KKLEB tox: counter-screen for CF NF-kB inhibitors: cytotoxicity. KKLEB CF airway cells viability, ATPlite luminescence, overnight; active compounds read low; cells stimulated with P. aeruginosa culture filtrate. activity change (cytotoxicity), % at 5 µM. AID 602141. 360,000 compounds, 0.36% hits;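 active = corrected activity change at or below -50% at 5 µM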
MITF TRPM1 inh: inhibitors of MITF-driven TRPM1 promoter in melanoma cells; AID 488899; 330,000 compounds, 0.83% hits; inhibition, % at 12.5 µM; SK-MEL-5 TRPM1 promoter luciferase, 24 h;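 active = mean inhibition across replicates of 60% or more, whatever share of single replicates reaches that level; inconclusive = some that reach 60%, reason not given; inactive = mean inhibition across replicates below 60%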
CF NFkB inh: blocks PAF-induced NF-kB reporter in cystic fibrosis cells; KKLEB NF-kB-GFP reporter, GFP fluorescence overnight; inhibition, % at 5 µM; 360,000 compounds, 0.86% hits; AID 588850;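 active = at least 50% inhibition at 5 µM, scaled per plate between neutral and stimulator controls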;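 also: PAF is a Pseudomonas aeruginosa culture filtrate used as stimulus; plate controls were PAF-stimulated DMSO wells for no effect and unstimulated DMSO wells for full effect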
HIF-2a block: blocks HIF-2a reporter activity | 786-0 RCC cells HIF-2a reporter, luciferase luminescence, overnight | inhibition, % at 18.8 µM | 360,000 compounds, 0.72% hits;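 active = inhibition of the luminescence signal of 40% or more relative to plate controls, in a single-dose primary screen at 18.75 µM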
Peg3 promoter: Peg3 promoter activity inhibition. inhibition, % at 20 µM. 360,000 compounds, 1.7% hits. HeLa PEG-Prom luciferase reporter, luminescence, overnight. AID 588405;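 active = inhibition of at least 50% at 20 µM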
Mdm2 MdmX conf: Mdm2/MdmX (human) interaction inhibition, confirmed; shares compounds with HIF-2a block; SaOS-2 split-luciferase Mdm2/MdmX complementation, luminescence; inhibition, % at 8 µM; 740 compounds, 99% hits;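 active = mean inhibition of the luminescence signal across two replicates at or above 26 percent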
Target sequence (O15151 whole entry, looked up): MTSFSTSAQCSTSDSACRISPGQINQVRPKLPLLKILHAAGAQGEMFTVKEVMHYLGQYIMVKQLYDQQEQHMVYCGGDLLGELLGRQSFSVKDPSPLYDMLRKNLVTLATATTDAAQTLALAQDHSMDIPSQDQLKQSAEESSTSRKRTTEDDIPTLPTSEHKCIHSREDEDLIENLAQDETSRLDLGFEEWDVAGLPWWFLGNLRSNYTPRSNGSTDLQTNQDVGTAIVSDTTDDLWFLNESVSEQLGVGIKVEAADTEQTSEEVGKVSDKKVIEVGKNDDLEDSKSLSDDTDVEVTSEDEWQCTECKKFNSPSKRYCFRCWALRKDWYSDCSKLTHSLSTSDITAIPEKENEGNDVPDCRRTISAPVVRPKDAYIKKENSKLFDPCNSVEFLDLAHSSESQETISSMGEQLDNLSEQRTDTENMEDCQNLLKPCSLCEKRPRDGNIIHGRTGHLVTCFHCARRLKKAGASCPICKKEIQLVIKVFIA
Target sequence (Q00987 whole entry, looked up): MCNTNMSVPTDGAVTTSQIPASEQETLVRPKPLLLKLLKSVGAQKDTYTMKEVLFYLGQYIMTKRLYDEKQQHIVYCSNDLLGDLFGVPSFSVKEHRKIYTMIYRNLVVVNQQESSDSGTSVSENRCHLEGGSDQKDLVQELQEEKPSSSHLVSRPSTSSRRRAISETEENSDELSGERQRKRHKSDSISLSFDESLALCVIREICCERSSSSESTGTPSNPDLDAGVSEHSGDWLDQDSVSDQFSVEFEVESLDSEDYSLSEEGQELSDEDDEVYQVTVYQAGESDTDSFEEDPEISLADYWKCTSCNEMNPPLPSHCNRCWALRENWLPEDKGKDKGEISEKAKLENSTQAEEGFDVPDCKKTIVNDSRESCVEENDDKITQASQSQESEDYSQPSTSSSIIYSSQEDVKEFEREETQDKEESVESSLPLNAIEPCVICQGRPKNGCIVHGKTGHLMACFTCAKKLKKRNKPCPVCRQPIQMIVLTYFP
HIF-2a inh conf: HIF-2a inhibition, single concentration confirmation. shares compounds with HIF-2a block. 786-0 RCC cells, HIF-2a luciferase reporter luminescence, overnight. inhibition, % at 18.8 µM. 1,800 compounds, 56% hits. AID 651580;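 active = mean inhibition across four replicates of at least 40 percent at the single tested concentration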
HIF-1a cs: HIF-1a inhibition counter-screen for HIF-2a hits | shares compounds with HIF-2a block | MiaPaCa-2 HIF-1a luciferase reporter, desferoxamine, overnight | inhibition, % at 18.8 µM | 1,800 compounds, 72% hits;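 active = mean inhibition of the reporter signal across four replicates at the single tested dose of 50% or more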
Active calls of the source: *.

What do the screens show for `Cc1onc(-c2ccccc2Cl)c1C(=O)N1CCC(C(N)=O)CC1`?
Shn3 inh set2: -5; KKLEB tox: -4; MITF TRPM1 inh: -13; CF NFkB inh: 6; HIF-2a block: 13; Peg3 promoter: -5

What do the screens show for `CSc1ncccc1C(=O)OCC(=O)NC1CCC(C)CC1` (stereo not given)?
Shn3 inh set2: 3; KKLEB tox: 3; MITF TRPM1 inh: -15; CF NFkB inh: 21; HIF-2a block: -4; Peg3 promoter: -14

What do the screens show for `COc1ccc(CNC(=O)C(c2ccco2)N(Cc2cccs2)C(=O)Cc2cccs2)cc1` (stereo not given)?
Shn3 inh set2: 32; KKLEB tox: 0; MITF TRPM1 inh: -1; CF NFkB inh: 8; HIF-2a block: 6; Peg3 promoter: 39

Results for CCSc1nc2ccccc2n1C(=O)/C=C/c1ccc(OC)c(OC)c1 ?
Shn3 inh set2: 96*; KKLEB tox: -2; MITF TRPM1 inh: 76*; CF NFkB inh: 84*; HIF-2a block: 78*; Peg3 promoter: 103*; Mdm2 MdmX conf: 102*; HIF-2a inh conf: 6; HIF-1a cs: 101*

How did COc1ccc2cc1Oc1ccc(cc1)C[C@H]1c3cc(c(OC)cc3CCN1C)Oc1c(OC)c(OC)cc3c1[C@H](C2)N(C)CC3 do in these assays?
Shn3 inh set2: 38; KKLEB tox: -14; MITF TRPM1 inh: 95*; CF NFkB inh: 27; HIF-2a block: 11; Peg3 promoter: 93*; Mdm2 MdmX conf: 102*

How did Nc1nnnn1/N=C/C(Br)=C/c1ccccc1 do in these assays?
Shn3 inh set2: 97*; KKLEB tox: -94*; MITF TRPM1 inh: 85*; CF NFkB inh: 91*; HIF-2a block: 83*; Peg3 promoter: 114*; Mdm2 MdmX conf: 103*; HIF-2a inh conf: 30; HIF-1a cs: 104*

How did Cc1cc(NC(=O)CSc2nc(C(C)C)nc3sc(C)c(C)c23)no1 do in these assays?
Shn3 inh set2: 43; KKLEB tox: 1; MITF TRPM1 inh: 16; CF NFkB inh: 8; HIF-2a block: 20; Peg3 promoter: 23

How did O=C(NCc1cccnc1)/C(=C/c1ccc(-c2cccc(Cl)c2)o1)S(=O)(=O)c1ccccc1 do in these assays?
Shn3 inh set2: -14; KKLEB tox: -13; MITF TRPM1 inh: -19; CF NFkB inh: 6; HIF-2a block: 43*; Peg3 promoter: 15; Mdm2 MdmX conf: 103*; HIF-2a inh conf: 34; HIF-1a cs: 30

What do the screens show for `COc1cc(CNC(=O)Nc2nc(C(N)CCc3ccccc3)cs2)cc(OC)c1OC` (stereo not given)?
Shn3 inh set2: -13; KKLEB tox: -17; CF NFkB inh: 13; HIF-2a block: 2; Peg3 promoter: 40

What do the screens show for `Oc1ccc(CCC2CCCCN2Cc2nc(C3CC3)no2)cc1` (stereo not given)?
Shn3 inh set2: -1; KKLEB tox: 2; MITF TRPM1 inh: -1; CF NFkB inh: 7; HIF-2a block: 11; Peg3 promoter: -5

What do the screens show for `CCNc1nc(C)c2cc(Br)c(=O)n(CC)c2n1`?
Shn3 inh set2: 47; KKLEB tox: -44; MITF TRPM1 inh: 14; CF NFkB inh: 33; HIF-2a block: 55*; Peg3 promoter: 44; HIF-2a inh conf: 39; HIF-1a cs: 46

Results for COc1cc(/C=C2\CC(C(C)(C)C)C/C(=C\c3cc(OC)c(OC)c(OC)c3)C2=O)cc(OC)c1OC (stereo not given) ?
Shn3 inh set2: inconclusive; KKLEB tox: -8; MITF TRPM1 inh: 84*; CF NFkB inh: -10; HIF-2a block: 94*; Peg3 promoter: 104*; Mdm2 MdmX conf: 102*

What do the screens show for `COc1ccc(C(C(=O)NC2CCCC2)n2c(Cc3cc(F)cc(F)c3)nc3ccccc32)cc1` (stereo not given)?
HIF-2a block: -8

What do the screens show for `COc1ccc(CN([C@H](C)CO)S(=O)(=O)N(Cc2ccccc2)[C@H](CO)C(C)C)cc1`?
Shn3 inh set2: -9; KKLEB tox: 8; MITF TRPM1 inh: 1; CF NFkB inh: -14; HIF-2a block: 7; Peg3 promoter: 11

What do the screens show for `Cc1c(C(=O)Nc2ccc(-c3nnc4n3CCCCC4)cc2)oc2c1ccc1ccccc12`?
Shn3 inh set2: 13; KKLEB tox: -10; MITF TRPM1 inh: 24; CF NFkB inh: -36; HIF-2a block: 56*; Peg3 promoter: 42; HIF-2a inh conf: -51; HIF-1a cs: 106*

Results for O=C1/C(=C/c2ccc([N+](=O)[O-])cc2)CCC1C1CCCC1 (stereo not given) ?
Shn3 inh set2: -4; KKLEB tox: 4; MITF TRPM1 inh: -1; CF NFkB inh: 7; HIF-2a block: -124; Peg3 promoter: -93

How did Nc1nc2cc(S(=O)(=O)NC3=NCCCCC3)ccc2s1 do in these assays?
Shn3 inh set2: 8; KKLEB tox: -4; MITF TRPM1 inh: 1; CF NFkB inh: -11; HIF-2a block: 41*; Peg3 promoter: 9; HIF-2a inh conf: -7; HIF-1a cs: -8

What do the screens show for `CCOC(=O)c1cc([N+](=O)[O-])cc([N+](=O)[O-])c1Sc1ncnc2nc[nH]c12`?
Shn3 inh set2: 96*; KKLEB tox: -28; MITF TRPM1 inh: 107*; CF NFkB inh: 18; HIF-2a block: 83*; Peg3 promoter: 98*; HIF-2a inh conf: 61*; HIF-1a cs: 107*

What do the screens show for `COc1ccc(NC(=O)NCc2ccc(Cl)cc2)cc1`?
Shn3 inh set2: 13; KKLEB tox: -12; MITF TRPM1 inh: -12; CF NFkB inh: -1; HIF-2a block: -11; Peg3 promoter: -15

Results for COc1ccc(C(=O)COC(=O)c2cnc(C)cn2)c(OC)c1 ?
Shn3 inh set2: 1; KKLEB tox: 8; MITF TRPM1 inh: -18; CF NFkB inh: 5; HIF-2a block: 8; Peg3 promoter: -8

Results for Cc1cccc(C)c1N1C(=O)CC(Sc2ccccc2N)C1=O (stereo not given) ?
Shn3 inh set2: 4; KKLEB tox: -4; CF NFkB inh: -14; HIF-2a block: 10; Peg3 promoter: 16

What do the screens show for `O=C(NC1CCCCCC1)c1ccc([N+](=O)[O-])s1`?
Shn3 inh set2: -6; KKLEB tox: -4; MITF TRPM1 inh: 71*; CF NFkB inh: 16; HIF-2a block: 60*; Peg3 promoter: -80; HIF-2a inh conf: 74*; HIF-1a cs: 77*

Screens (PubChem)
